Rows were chosen to be rich in hits. Some 3.9% of all compounds tested hit in one or more screens of this group.
Anthrax LF inh2 = Bacillus anthracis LF protease inhibitors, primary screen, biochemical, multiplex microsphere, MLPCN library; multiplex microsphere protease cleavage assay; inhibition, % at 10 µM; 360,000 compounds, 0.12% hits; note: plate controls were buffer without enzyme for full effect and enzyme alone for no effect
Target sequence (P15917 whole entry, looked up): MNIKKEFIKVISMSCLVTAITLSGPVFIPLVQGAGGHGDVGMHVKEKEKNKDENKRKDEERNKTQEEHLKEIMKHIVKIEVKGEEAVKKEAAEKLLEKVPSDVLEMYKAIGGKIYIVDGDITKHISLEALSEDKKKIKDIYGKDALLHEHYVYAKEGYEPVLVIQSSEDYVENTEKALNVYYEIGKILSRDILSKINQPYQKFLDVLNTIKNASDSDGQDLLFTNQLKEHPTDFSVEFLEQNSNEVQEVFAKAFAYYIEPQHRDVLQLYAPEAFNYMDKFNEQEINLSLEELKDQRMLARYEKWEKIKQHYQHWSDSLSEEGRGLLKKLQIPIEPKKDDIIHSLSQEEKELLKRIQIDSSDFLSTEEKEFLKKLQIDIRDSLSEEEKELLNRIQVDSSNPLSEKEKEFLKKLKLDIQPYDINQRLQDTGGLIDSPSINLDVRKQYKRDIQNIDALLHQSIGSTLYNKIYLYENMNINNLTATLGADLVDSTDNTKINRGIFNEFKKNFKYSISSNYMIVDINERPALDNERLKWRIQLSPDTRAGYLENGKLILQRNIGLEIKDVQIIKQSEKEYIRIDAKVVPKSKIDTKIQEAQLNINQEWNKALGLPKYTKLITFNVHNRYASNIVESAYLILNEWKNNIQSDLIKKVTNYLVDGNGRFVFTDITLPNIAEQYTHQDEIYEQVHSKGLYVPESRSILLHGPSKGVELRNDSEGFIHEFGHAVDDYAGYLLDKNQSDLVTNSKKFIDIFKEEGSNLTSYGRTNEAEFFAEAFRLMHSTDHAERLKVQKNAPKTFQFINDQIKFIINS
BoNT A protease = BoNT/A light chain protease inhibitors, primary screen, biochemical, flow cytometry, MLPCN library; Botulinum neurotoxin type A light chain protease (Clostridium botulinum A str. ATCC 3502); multiplex microsphere protease substrate cleavage; inhibition, % at 10 µM; 360,000 compounds, 0.17% hits; AID 588499, 2011; note: plate controls were buffer without enzyme for full effect and enzyme alone for no effect
Autofluor counter = compound fluorescence in toxin protease inhibitor counterscreen; compound autofluorescence counterscreen, microsphere flow cytometry; hits give high values; fluorescence intensity (no concentration beside the values); 360,000 compounds, 3.1% hits; in the data active = fluorescence intensity above about 16000; inconclusive = no clear call, values can overlap the other calls
MazEF act = activators of E. coli MazEF toxin-antitoxin RNase, primary screen, biochemical, fluorescence, uHTS; activation, % at 20 µM; 350,000 compounds, 0.32% hits; AID 504720, 2011; Endoribonuclease toxin MazF (Escherichia coli (strain K12)), P0AE70; FAM/BHQ RNA-DNA oligo cleavage fluorescence, 5 h; in the data active = activation above about 50%
BH1578 lux ind = inducers of Vibrio cholerae quorum light production without autoinducers, primary screen, BH1578 luxS cqsA deficient, single point; V. cholerae BH1578 lux reporter, luminescence, 6 h; activation, % at 18.7 µM; 350,000 compounds, 0.16% hits; in the data active = activation mostly above about 9.7%, no sharp cut-off; inconclusive = no clear call, values can overlap the other calls; inactive = mostly below about 3.7%
BoNT F protease = BoNT/F light chain protease inhibitors, primary screen, biochemical, flow cytometry, MLPCN library | Botulinum neurotoxin type F light chain protease (Clostridium botulinum) | Multiplex microsphere protease cleavage assay | inhibition, % at 10 µM | 360,000 compounds, 0.22% hits | AID 588497, 2011; in the data active = inhibition above about 35%, passing the limit was not always enough; inconclusive = no clear call, values can overlap the other calls; note: plate controls were buffer without enzyme for full effect and enzyme alone for no effect
* hit, by the source's call. Cut-off read from the data, not from the text of the source, unless noted: active = inhibition above about 30%; inconclusive = no clear call, values can overlap the other calls; inactive = below that.

Results for CC1CC(CC(C)C(=O)Nc2nncs2)C(=O)O1 (stereo not given) ?
Anthrax LF inh2: 1; BoNT A protease: inconclusive; Autofluor counter: 22855*; MazEF act: -5; BH1578 lux ind: 2; BoNT F protease: 2

What do the screens show for `CC(=O)NC12CC3CC(C1)CC(C(=O)Nc1nc4ccc(S(C)(=O)=O)cc4s1)(C3)C2`?
Anthrax LF inh2: 0; BoNT A protease: 4; Autofluor counter: 5109; MazEF act: 1; BH1578 lux ind: 0; BoNT F protease: 2

Results for O=C(Cn1ccc2ccccc2c1=O)Nc1ccc2c(c1)OCO2 ?
Anthrax LF inh2: -2; BoNT A protease: -1; Autofluor counter: 4965; MazEF act: -5; BH1578 lux ind: 0; BoNT F protease: -23

What do the screens show for `COC(=O)c1cc(C)sc1NC(=O)c1cccnc1`?
Anthrax LF inh2: -1; BoNT A protease: -7; Autofluor counter: 24838*; MazEF act: 1; BH1578 lux ind: 0; BoNT F protease: -10

Results for CCCOc1ccc(C(=O)c2nc3c(n2O)CCCCC3)cc1 ?
Anthrax LF inh2: 4; BoNT A protease: 1; Autofluor counter: 23225*; MazEF act: 10; BH1578 lux ind: inactive; BoNT F protease: -5

What do the screens show for `O=c1ccc2c(-c3ccccc3)c3ccc(O)cc3oc-2c1`?
Anthrax LF inh2: 56*; BoNT A protease: 8; Autofluor counter: 6626; BH1578 lux ind: 2; BoNT F protease: 88*

How did Cc1cccc(N(C(=O)c2snc(C(N)=O)c2N)C(C(=O)NCC2CCCO2)c2ccc(N(C)C)cc2)c1C (stereo not given) do in these assays?
Anthrax LF inh2: -1; BoNT A protease: 1; Autofluor counter: 4314; MazEF act: 1; BH1578 lux ind: 0; BoNT F protease: -8

How did Cc1ccccc1NC(=O)c1ccc(C)c(S(=O)(=O)NCc2cccnc2)c1 do in these assays?
Anthrax LF inh2: -2; BoNT A protease: -2; Autofluor counter: 4532; MazEF act: -6; BH1578 lux ind: 0; BoNT F protease: 5

What do the screens show for `CC(=O)O/N=C/c1c(N2CCOCC2)n(C)c2ccccc12`?
Anthrax LF inh2: -6; BoNT A protease: -2; Autofluor counter: 23889*; MazEF act: 4; BH1578 lux ind: inactive; BoNT F protease: -1

How did CCOC(=O)N1CCN(C(=O)c2cn(CC(C)C)c(=O)c3c2c2ccccc2n3C)CC1 do in these assays?
Anthrax LF inh2: 0; BoNT A protease: 0; Autofluor counter: 9732; MazEF act: -1; BH1578 lux ind: inactive; BoNT F protease: 6

What do the screens show for `CN(C)/C=C/c1oc2ccc(O)cc2c1[N+](=O)[O-]`?
Anthrax LF inh2: -1; BoNT A protease: 0; Autofluor counter: 4612; MazEF act: 2; BH1578 lux ind: -1; BoNT F protease: -5

Results for CC(C)c1ccc(NC(=O)Cc2ccc(NC3=NC4CS(=O)(=O)CC4S3)cc2)cc1 (stereo not given) ?
Anthrax LF inh2: -6; BoNT A protease: 1; Autofluor counter: 6566; MazEF act: 18; BH1578 lux ind: inactive; BoNT F protease: -3

How did Cc1nn(C)cc1/C=C/C(=O)c1ccccc1 do in these assays?
Anthrax LF inh2: -4; BoNT A protease: -1; Autofluor counter: 16636*; MazEF act: -15; BH1578 lux ind: inactive; BoNT F protease: -2

What do the screens show for `COc1ccc(C(=O)NC2CCc3ccccc32)cc1OC1CCN(C(C)=O)CC1` (stereo not given)?
Anthrax LF inh2: 2; BoNT A protease: 0; Autofluor counter: 6111; MazEF act: 4; BH1578 lux ind: -1; BoNT F protease: -1

How did COc1ccc(OCc2nnc(SCC(N)=O)n2-c2ccccc2OC)cc1 do in these assays?
Anthrax LF inh2: -3; BoNT A protease: 1; Autofluor counter: 19312*; MazEF act: -3; BH1578 lux ind: inactive; BoNT F protease: -4

How did Cc1ccc2c(c1)[C@H]1[C@H](CO2)[C@H](c2ccccc2)[C@]2(C)C(=O)N(Cc3ccc(F)cc3)CC(=O)N12 do in these assays?
Anthrax LF inh2: -4; BoNT A protease: 0; Autofluor counter: 4079; MazEF act: 310*; BH1578 lux ind: inactive; BoNT F protease: 0
